Compounds with a hit are over-represented: about 6.8% of the library has one in this group of screens.
PTAP TSG101 blk – blocks PTAP/TSG101 interaction to inhibit HIV-1 budding. AID 493005. Potency, µM (series often up to 115 µM), actives largely listed as inhibitors. Fluorescence polarization, FITC-PTAP peptide / Tsg101 binding. Q99816. 340,000 tested, under 10 active; active means well fitted inhibition curve with a large enough effect in the main read-out, with a control signal flat, not every such curve was filed as active; inconclusive means small, poorly fitted or top-dose-only effect, or effect the other way, or a change in a side signal; inactive means no such curve, though single readings can be large or run the other way
Target sequence (Q99816 whole entry, looked up): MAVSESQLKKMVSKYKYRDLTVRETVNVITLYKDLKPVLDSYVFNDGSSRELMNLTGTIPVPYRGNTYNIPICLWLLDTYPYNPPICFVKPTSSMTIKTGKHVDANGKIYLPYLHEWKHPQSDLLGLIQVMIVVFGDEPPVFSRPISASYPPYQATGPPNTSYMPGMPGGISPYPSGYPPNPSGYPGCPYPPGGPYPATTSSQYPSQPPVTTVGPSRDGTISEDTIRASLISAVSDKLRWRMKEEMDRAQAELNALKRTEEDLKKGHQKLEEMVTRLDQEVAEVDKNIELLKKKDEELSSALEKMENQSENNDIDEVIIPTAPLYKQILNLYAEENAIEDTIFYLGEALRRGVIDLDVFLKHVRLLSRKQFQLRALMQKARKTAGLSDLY
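Compounds were pin-transferred onto Tsg101 binding domain (10 uM final) in HEPES pH 7.5 buffer, then FITC-PTAP peptide was added at 50 nM final. After 20 min at RT, polarization reported peptide displacement across a qHTS concentration series.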
MCF10A rerep – DNA re-replication induction in MCF 10a cells | MCF 10A DNA re-replication, Hoechst nuclear intensity, 48 h | Potency, µM (highest dose often 46.1 µM), usual class: activators | 350,000 compounds, 2.9% hits | AID 624296; further: nearly all actives have a fitted effect of over 50% in size
KB-3-1 cytotox – kills parental KB-3-1 adenocarcinoma cells; KB-3-1 viability, CellTiter-Glo ATP luminescence, 72 h; Potency, µM (series often up to 46.1 µM), hits mostly cytotoxic; 400,000 compounds, 1.4% hits; further: nearly all actives have a fitted effect of over 60% in size
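Cells are dispensed, compounds pinned in, plates held at 37 °C for 72 h, then CellTiter-Glo is added and luminescence read after 10 minutes. Cell line: parental KB-3-1 in phenol-red-free DMEM, 10% FBS.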
PINK1 modulator – modulators of PINK1 expression; PINK1 immunofluorescence, high-content cytometry, 24 h; AID 624263; 410,000 compounds, 0.2% hits; Potency, µM (top dose mostly 76.6 µM), most hits filed as activators; active means well fitted activation curve with a large enough effect; inconclusive means small, poorly fitted or top-dose-only effect; cell line not stated here; further: nearly all actives have a fitted effect of over 65% in size
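Measures PINK1 amount and localization on or inside mitochondria by immunofluorescence. Stable cells get compounds at 5 concentrations for 24 hours before fixation and staining; CCCP controls included.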
SW480 rereplic – inducers of DNA re-replication in SW480 colon cancer cells; SW480 DNA re-replication, Hoechst DNA content imaging, 48 h; 340,000 compounds, 1.8% hits; Potency, µM (series often up to 46.1 µM), usual class: activators; AID 624297; further: nearly all actives have a fitted effect of over 55% in size
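Image-based DNA-content assay: after two days of treatment, nuclei were labelled with the DNA dye Hoechst and imaged, and hits were compounds raising the count of nuclei showing high fluorescence intensity.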
KB-V1 MDR tox – kills drug-selected multidrug resistant KB-V1 cells; KB-V1 MDR cells viability, CellTiter-Glo, 72 h; Potency, µM (titrated, usually from 46.1 µM), most hits filed as cytotoxic; 400,000 compounds, 3.4% hits; AID 1347076; further: nearly all actives have a fitted effect of over 60% in size
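Cells of the MDR subline KB-V1 are plated, dosed with compound at multiple concentrations, and incubated 72 h at 37 degrees C; CellTiter-Glo is then added and luminescence read after 10 min.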
Numbers stand for hits; i = inactive; ? = inconclusive; nt = no result given; ! = a repeat was not active; [ ] = remark or other dose. Unless noted, the call rests on the fitted dose curve; in most records, active means well fitted curve in the direction sought with a large enough effect; inconclusive means small, poorly fitted or top-dose-only effect, or another doubt; inactive means no such curve, though single readings can be large; an effect the other way counts as inactive or inconclusive.

SMILES	PTAP TSG101 blk	MCF10A rerep	KB-3-1 cytotox	PINK1 modulator	SW480 rereplic	KB-V1 MDR tox
Cc1cccc(NC(=O)NNC(=O)c2cc(-c3ccccc3Cl)nc3ccccc23)c1	i	?	i	i	i	i
N#Cc1ccccc1-c1ccc2ncnc(NCc3cccs3)c2c1	nt	nt	nt	i	nt	nt
COc1ccc(C2=NOC(C(=O)NCc3ccc(F)cc3)C2)cc1OC (stereo not given)	i	1.6µM	i	2.8µM	2.1µM	0.52µM
CC(C)(C)OC(=O)NCCCCCNC(=O)c1[nH]cnc1C(=O)N[C@@H](Cc1ccccc1)C(=O)OCc1ccccc1	i	13µM	?	i	?	i
CC(C)OC(=O)n1c(=S)oc2ccccc21	i	4.6µM	i	i	?	i
Cc1ccc2occ(-c3cc(-c4ccc(F)cc4)nc4c3COc3ccc(F)cc3-4)c(=O)c2c1	nt	nt	i	i	nt	i
COc1ccccc1-c1ccc(C(=O)O)o1	i	i	i	i	i	i
CCOC(=O)c1ccc(CN(Cc2ccc(C)cc2)S(=O)(=O)c2ccc(F)c(C(=O)Nc3ccc(C)c(F)c3)c2)cc1	nt	nt	nt	i	nt	nt
Cc1oc(-c2ccccc2F)nc1CN1CCC(C(=O)NCCc2ccccc2)CC1	nt	nt	i	i	nt	i
COc1cc(/C=N/NC(=O)c2cncc(Br)c2)cc([N+](=O)[O-])c1O	i	i	?	i	4.1µM	?
Cc1ccc(CNc2oc(COc3ccccc3Cl)nc2C#N)cc1	i	4.1µM	i	i	12µM	i
O=C1NNC(c2ccccc2)=N/C1=C\c1ccco1	i	i	i	i	i	i
O=c1oc2ccccc2cc1-c1nnc(NCc2ccco2)s1	i	9.2µM	?	i	13µM	?
Cc1cc(NC(=O)c2cc(-c3ccc(Br)cc3)on2)nn1Cc1ccc(Cl)cc1	nt	nt	i	i	nt	i
Cc1ccc(-c2ccc(SCC(=O)c3ccccc3)nn2)cc1	i	?	i	i	i	i
CCc1nc(SCC(=O)O)c(C#N)cc1C	i	i	i	nt	i	i
CC(C(c1ccc2c(c1)OCO2)c1c(N)n(C)c(=O)n(C)c1=O)[N+](=O)[O-] (stereo not given)	i	12µM	i	i	?	?
O=C(CSc1ncccc1C(=O)Oc1ccccc1Cl)Nc1ccccc1Cl	nt	nt	nt	i	nt	nt
Brc1ccc(-c2c[n+]3c(n2-c2ccccc2)SCC3)cc1	i	?	?	i	i	i
C=CCN1C(=O)/C(=C\c2ccc(Cl)cc2)N=C1SCC(=O)NCCC	i	i	i	i	i	?
CN1CCN(C(=O)c2cc3nc(-c4ccccc4)cc(-c4ccccc4)n3n2)CC1	i	13µM	i	i	?	i
Cc1ccc(NC(=O)c2cc(S(=O)(=O)N3CCCCC3)c[nH]2)cc1N(C)C	nt	nt	i	i	nt	i
COc1cccc(-n2cnc3sc(C)c(C)c3c2=O)c1	i	i	i	i	i	21µM
OC(CN1CCN(Cc2ccccc2)CC1)Cn1c2ccccc2c2ccccc21 (stereo not given)	i	?	?	i	nt	23µM
O=C(Nc1nc2ccccc2[nH]1)C1CC1	i	18µM	?	i	21µM	10µM
SMILES	PTAP TSG101 blk	MCF10A rerep	KB-3-1 cytotox	PINK1 modulator	SW480 rereplic	KB-V1 MDR tox
CC1(C)Cc2c(C#N)c(NCCO)nc(-c3ccco3)c2CO1	i	23.1µM	i	i	18.4µM	?
Cc1ccc(S(=O)(=O)N2CCCC2c2nc3ccccc3s2)cc1 (stereo not given)	i	i	i	i	i	21µM
CC(C)Cc1nc2cc(NS(=O)(=O)N(C)C)cc(C(=O)N3CCOc4ccccc4C3)c2n1C	nt	nt	nt	i	nt	nt
COc1ccc(NC(=O)c2ccccc2OCc2c(C)noc2C)cc1OC	i	i	i	i	i	?
CCn1c2c(c(=N)c3c1CCC3)CCCC2	i	i	12µM	i	i	?
O=C(N/N=C/c1cccs1)c1ccc2ncccc2c1	i	i	i	i	i	i
O=C(O)CN1C(=O)/C(=C\c2cc(Br)ccc2OCc2ccccc2F)SC1=S	i	18µM	i	i	i	i
CCOC(=O)c1ccc(Nc2c(-c3ccc(N(C)C)cc3)nc3nc[nH]n23)cc1	nt	nt	i	i	nt	i
Cc1ccc(C(C(=O)NCc2ccc(F)cc2)N(Cc2ccco2)C(=O)c2snc(C(N)=O)c2N)o1 (stereo not given)	i	16µM	i	i	i	?
Cc1ccc(N(CC(=O)Nc2cc(C)cc(C)c2)S(=O)(=O)c2c(C)noc2C)cc1	i	?	?	i	?	?
COc1c(Cl)cc(C(=O)O)cc1Cl	i	i	i	i	i	i
CC(=O)NC1=C(NC2CCS(=O)(=O)C2)C(=O)c2ccccc2C1=O (stereo not given)	i	?	?	i	18µM	i
Cc1ccc(-c2nnc(N3CCC(C(N)=O)CC3)s2)cc1	nt	nt	?	nt	nt	i
COc1cc(-c2noc(C)c2/C=C/c2ccc(OC(C)=O)cc2)cc(OC)c1OC	i	?	0.73µM	i	?	1.3µM!
CCc1c(C)sc2c1CCN(Cc1ccc(F)cc1)C2c1ccccc1 (stereo not given)	nt	nt	?	i	nt	i
O=C(CN(CCc1c[nH]c2ccccc12)S(=O)(=O)c1ccccc1)N1CCCCCC1	nt	nt	i	i	nt	i
S=C(c1cn(CCOc2ccccc2)c2ccccc12)N1CCCC1	i	i	?	?	i	?
CN(Cc1ccccc1F)Cc1cc(=O)oc2cc(O)c(Cl)cc12	i	5.8µM	?	i	?	i
O=C(COC(=O)c1ccc(-c2nnc(-c3ccccc3)o2)cc1)c1ccccc1	i	?	i	i	16µM	?
COC(=O)N1CCN(c2ccc(OC)cc2)CC1	i	i	i	i	i	?
Oc1ccc2ccccc2c1CNc1ccc2ccccc2c1	i	21µM	?	i	?	?
COc1ccc(CNc2oc(COc3cccc(C)c3)nc2C#N)cc1	nt	nt	i	i	nt	?
Cn1c(CCN2CCN(c3ccccn3)CC2)nc2cc(NS(=O)(=O)c3ccccc3)ccc21	i	23.1µM	i	i	?	i
CC(=O)N1CCN(Cc2nc3cc(NC(=O)Cn4nc(C)c5ccccc5c4=O)ccc3n2C)CC1	i	i	i	i	i	i
O=C(NC1CCCCCC1)c1ccc([N+](=O)[O-])s1	i	?	?	i	18.4µM	i

Screening results (PubChem BioAssay)
